In the supplement of paper PMC4894684:
Counter-ions that a name gives are not always drawn. ± gives the standard deviation of the averaged measurements. Among all 1,000 compounds or so, about 15 (2%) showed an effect of 50% or more. The full list was thinned out, with strong results kept by preference.

system: HFF; test: uninfected host cell viability relative to vehicle control; higher = less host cell toxicity; details: 5 µM; 72 h; oxygen 21 %

Row | SMILES | uninfected host cell viability [%]
1 | Cc1cc(Cn2cnc3c2CC(C(=O)O)N(C(=O)C(c2ccccc2)c2ccccc2)C3)ccc1N(C)C (centres undefined) | 82.1 ± 3.1
2 | O=C1NC(=O)c2cc(Nc3ccc(F)cc3)c(Nc3ccc(F)cc3)cc21 | 86.353 ± 0.013
3 | O=c1[nH]ccc2c(S(=O)(=O)N3CCCNCC3)cccc12 [HA 1100 hydrochloride] | 90 ± 3.1
4 | CC[C@H](CO)Nc1nc(Nc2cccc(-c3ccccn3)c2)c2ncn(C(C)C)c2n1 [(R)-DRF053 dihydrochloride] | 84.1 ± 1.9
5 | CCN(CC)CCOc1ccc(Cc2ccccc2)cc1 [DPPE fumarate] | 86.65 ± 0.8
6 | COc1cc(CNC(=O)CCCC/C=C/C(C)C)ccc1O [(E)-Capsaicin] | 88.13 ± 0.59
7 | CN(C)CCCn1cc(C2=C(c3c[nH]c4ccccc34)C(=O)NC2=O)c2ccccc21 | 62.3 ± 1.5
8 | O=C(O)c1c(Sc2ccccc2)c2cc(Cl)ccc2n1Cc1ccc(Cl)cc1 | 93.9 ± 8.2
9 | O=c1cc(N2CCNCC2)oc2c(-c3ccccc3)cccc12 | 87.4 ± 1.8
10 | O=C1c2ccccc2C(Cc2ccnc(F)c2)(Cc2ccnc(F)c2)c2ccccc21 | 90.8 ± 1.9
11 | CN(CCCN1c2ccccc2CCc2ccccc21)CC(=O)c1ccc(Cl)cc1 [Lofepramine] | 89.6 ± 1.2
12 | CCCCc1nn(-c2ccccc2C(F)(F)F)c(=O)n1Cc1ccc(-c2ccccc2S(=O)(=O)NC(=O)c2sccc2C)cc1 | 84.8 ± 3.6
13 | Cc1cc2nc3c(=O)[nH]c(=O)nc-3n(C)c2cc1C=O | 94 ± 2
14 | CC(=Cc1ccc(C(=O)O)cc1)c1ccc2c(c1)C(C)(C)CCC2(C)C | 80.4 ± 2.1
15 | Nc1nc2c(ccc3ccccc32)s1 | 77.6 ± 1.3
16 | N[C@H](C(=O)O)c1ccc(O)c(C(=O)O)c1 [(S)-3-Carboxy-4-hydroxyphenylglycine] | 83.1 ± 0.11
17 | CNC(=O)[C@H]1O[C@@H](n2cnc3c(NCc4cccc(I)c4)ncnc32)[C@H](O)[C@@H]1O | 80.94 ± 0.44
18 | CNC(=O)[C@@H](Cc1ccccc1)N(C)C(=O)[C@@H](Cc1ccc2ccccc2c1)N(C)C(=O)/C=C/CC(C)(C)N [Tabimorelin] | 79.1 ± 1.2
19 | CN(Cc1ccccc1)C(=O)[C@H](Cc1ccc2ccccc2c1)NC(=O)[C@@H]1CCCN1C(=O)Nc1ccccc1[N+](=O)[O-] | 87.6 ± 1.8
20 | CC(=O)N(OCc1ccccc1)[C@H]1c2cc(C#N)ccc2OC(C)(C)[C@H]1O | 98.6 ± 2.8
21 | CC(C)Oc1cccc(-n2c(CCc3c[nH]c4ccc(Br)cc34)nc3ccccc3c2=O)c1 | 92.8 ± 5.5
22 | CCCCCCCCCCCCCCCCn1cc[n+](Cc2ccccc2)c1C | 32 ± 6.6
23 | CN(C)C(=O)C(=O)c1cn(C)c2cc(Cl)c(C(=O)N3CCC(Cc4ccc(F)cc4)CC3)cc12 | 88.4 ± 2.3

Row | SMILES | uninfected host cell viability [%]
24 | COc1ccc(C(=O)Nc2sc3c(c2C(N)=O)CCCC3)cc1OC | 80.1 ± 2.9
25 | CN(CCOc1ccc(-c2ccc3c(c2)OCO3)cc1C(C)(C)C)CC(=O)O | 89.62 ± 0.17
26 | COc1cc2c(Nc3ccc(NC(=O)c4ccccc4)cc3)ncnc2cc1OCCCN1CCOCC1 | 64.74 ± 0.56
27 | c1ccc(C(O[C@@H]2CCCN(CCc3ccc4c(c3)OCO4)C2)c2ccccc2)cc1 [Zamifenacin fumarate] | 90.5 ± 1
28 | COc1ccc(NC(=O)c2ccc(-c3ccc(-c4noc(C)n4)cc3C)cc2)cc1N1CCN(C)CC1 | 70.2 ± 7.3
29 | CC#CCOC(=O)C1=CCCN(C)C1 [Arecaidine but-2-ynyl ester tosylate] | 88 ± 1.3
30 | O=c1oc(-c2ccc(C(F)(F)F)cc2)nn1Cc1cc(Cl)ccc1O | 95.1 ± 1
31 | Cn1cnnc1Sc1c([N+](=O)[O-])ncn1C | 89.361 ± 0.008
32 | O/N=C/c1ccc(-c2ccc(O)c(F)c2)c(Cl)c1O | 91.86 ± 0.49
33 | COc1ccc2cccc(N3CCN(CCNC(=O)c4ccc(F)cc4)CC3)c2c1 | 82.7 ± 4
34 | Cc1ccc(NC2=CC(=O)c3sc(C)nc3C2=O)cc1 [Ryuvidine] | 16.8 ± 0.66
35 | CCCn1c(=O)[nH]c2nc(-c3ccc(S(=O)(=O)O)cc3)[nH]c2c1=O | 86.34 ± 0.58
36 | N#Cc1ccccc1OCC(O)CNCCNC(=O)Nc1ccccc1 (centres undefined) | 86.9 ± 1.3
37 | O=C(/C=C/c1ccc(O)c(O)c1)O[C@H](Cc1ccc(O)c(O)c1)C(=O)O [Rosmarinic acid] | 80.3 ± 1
38 | CC(O)(C(=O)Nc1ccc(S(=O)(=O)c2ccccc2)cc1)C(F)(F)F (centres undefined) | 99.7 ± 2.5
39 | CCOC(=O)c1c(C)[nH]c2ccc3c(c12)CN1CCc2cc(OC)ccc2C1O3 (centres undefined) | 96.1 ± 2.8
40 | CC(C)c1ccccc1S(=O)(=O)c1cc(N)c2ncccc2c1[N+](=O)[O-] | 73.2 ± 0.84
41 | Cn1cc(/C=C2\C(=O)Nc3cccnc32)c2ccccc21 | 67.8 ± 1.2
42 | CCc1c2c(nc3ccc(O)cc13)-c1cc3c(c(=O)n1C2)COC(=O)[C@]3(O)CC | 77.3 ± 8.2
43 | O=C(Nc1ccccc1)C12CC1C(=NO)c1ccccc1O2 (centres undefined) | 96.71 ± 0.12
44 | CC[C@]1(O)C[C@H]2CN(CCc3c([nH]c4ccccc34)[C@@](C(=O)OC)(c3cc4c(cc3OC)N(C=O)[C@H]3[C@@](O)(C(=O)OC)[C@H](OC(C)=O)[C@]5(CC)C=CCN6CC[C@]43[C@@H]65)C2)C1 [Vincristine sulfate] | 68 ± 2.9
45 | CCC(=O)OCN1C(=O)C=CC1=O | 90.82 ± 0.35
46 | CC(C)c1ccc(C(=O)c2cccs2)c(SCCCCCCCCN(C)C)n1 | 74.54 ± 0.56

Row | SMILES | uninfected host cell viability [%]
47 | CC[C@@H]1Cn2c(c3nc(-c4ccccc4)nc-3n(C)c2=O)N1 | 89.2 ± 4.1
48 | CS(=O)(=O)Nc1c(O)ccc2c1CCCC2C1=NCCN1 (centres undefined) | 84.9 ± 2.8
49 | Nc1c(Br)cc(Br)cc1CN[C@H]1CC[C@H](O)CC1 [Ambroxol hydrochloride] | 83.8 ± 1.4
50 | O=C(O)Cc1cccc(OCCCN(Cc2cccc(C(F)(F)F)c2Cl)CC(c2ccccc2)c2ccccc2)c1 [GW 3965 hydrochloride] | 99.5 ± 3.2
51 | Clc1ccccc1CNCC1CCC(CNCc2ccccc2Cl)CC1 (centres undefined) | 83.3 ± 1.1
52 | OC[C@H]1NC[C@@H](O)[C@@H](O)[C@@H]1O [1-Deoxymannojirimycin hydrochloride] | 86.61 ± 0.073
53 | CC1(CN2CCC(n3c(=O)[nH]c4ccccc43)CC2)OCc2ccccc2-n2cccc21 (centres undefined) | 94.4 ± 2
54 | CN1CCC(Nc2ncc3ncnc(Nc4ccc(F)c(Cl)c4)c3n2)CC1 [BIBX 1382 dihydrochloride] | 80.7 ± 2.1
55 | COc1cc(C[C@H]2C(=O)OC[C@@H]2Cc2ccc(OC)c(OC)c2)ccc1O [Arctigenin] | 90 ± 1.6
56 | CCN(c1ccccc1)c1cc(=NC)n(C)c(C)n1 | 92.2 ± 1.3
57 | N[C@@H](C(=O)O)c1ccc(C(=O)O)c(C(=O)O)c1 | 89 ± 7.8
58 | Nc1[nH]nc2nnc(-c3c(-c4ccccc4)nn4ccccc34)cc12 | 94.685 ± 0.091
59 | N=C(CC(O)COc1ccccc1-c1ccccc1)N1CCCCC1 (centres undefined) | 89.4 ± 2.9
60 | CCCCN1CCC(CCC(=O)c2cc(Cl)c(N)cc2OC)CC1 | 85.2 ± 6.5
61 | Nc1ncnc2n[nH]c(Nc3ccc(F)cc3)c12 | 80.93 ± 0.35
62 | C[C@H](NC[C@H](O)CP(=O)(O)Cc1ccccc1)c1ccc(Cl)c(Cl)c1 | 87.23 ± 0.39
63 | CN1Cc2c(C(=O)OC(C)(C)C)ncn2-c2ccsc2C1=O | 97.9 ± 4.9
64 | CNc1cc(OC)c(C(=O)NC2CCN(Cc3ccccc3)C2C)cc1Cl (centres undefined) [Nemonapride] | 86.9 ± 6.9
65 | CC(=O)NCCc1c(Cc2ccccc2)[nH]c2ccccc12 [Luzindole] | 101 ± 4.8
66 | C=C1C(=O)O[C@@H]2/C=C(\C)CC/C=C(\C)CC[C@@H]12 [Costunolide] | 114 ± 2.7
67 | O=C(O)COc1cccc(-c2ocnc2-c2nc(-c3ccccc3)c(-c3ccccc3)o2)c1 | 105 ± 3.5
68 | CCCCNC(=O)[C@@H]1Cc2ccccc2N1C(=O)[C@@H](N)CC [Butabindide oxalate] | 88.3 ± 5.3
69 | COC(=O)/C=C/c1cccc(N(Cc2ccc(-c3ccc(N(C)C)cc3)cc2)C(=O)C2CCCCC2)c1 [Fexaramine] | 96 ± 2.3

Row | SMILES | uninfected host cell viability [%]
70 | COc1ccc(Cl)cc1NC(=O)Nc1cc(C)nc2ccccc12 | 70.73 ± 0.28
71 | Cn1cc(C2=C(c3ccc(Cl)cc3Cl)C(=O)NC2=O)c2ccccc21 | 72.6 ± 4.2
72 | C1CCC2(CC1)CCNCC2 [4,4-Pentamethylenepiperidine hydrochloride] | 84.79 ± 0.68
73 | CN(Cc1ccccc1)C(=O)[C@H](Cc1ccc2ccccc2c1)NC(=O)[C@@H]1C[C@@H](O)CN1C(=O)c1cn(C)c2ccccc12 | 83.97 ± 0.68
74 | Cc1[nH]c(/C=C2\C(=O)Nc3ccc(S(=O)(=O)Cc4c(Cl)cccc4Cl)cc32)c(C)c1C(=O)N1CCC[C@@H]1CN1CCCC1 | 89.5 ± 2.3
75 | CCCCC1CCC(c2nc(-c3ccncc3)no2)CC1 (centres undefined) | 102 ± 3.9
76 | NC(N)=Nc1ccc(Cl)cc1 [4-Chlorophenylguanidine hydrochloride] | 87.3 ± 2.5
77 | COC(=O)C1=C(C)NC(C)=C(C(=O)NCCCN2CCC(c3ccccc3)(c3ccccc3)CC2)C1c1ccc([N+](=O)[O-])cc1 (centres undefined) | 81.9 ± 1.8
78 | CC1Nc2ccc(Cl)cc2S(=O)(=O)N1 (centres undefined) | 95.27 ± 0.86
79 | CC1=C(C(=O)OCCN(Cc2ccccc2)c2ccccc2)C(c2cccc([N+](=O)[O-])c2)C(P2(=O)OCC(C)(C)CO2)=C(C)N1 (stereo not drawn) [Efonidipine hydrochloride monoethanolate] | 98.4 ± 7.4
80 | C[C@H](NC[C@H](O)CP(=O)(O)CC1CCCCC1)c1ccc(Cl)c(Cl)c1 | 84.83 ± 0.31
81 | O=C(O)C=C1CCCc2ccccc2C1O (centres undefined) | 83.32 ± 0.084
82 | Nc1nc(NCC2CCC(CNS(=O)(=O)c3cccc4ccccc34)CC2)nc2ccccc12 (centres undefined) | 58.6 ± 2.7
83 | O=c1[nH]nc(Sc2ncc([N+](=O)[O-])s2)n1-c1ccc2c(c1)OCCO2 | 99.61 ± 0.28
84 | CCCCCCCCCCCCCCCC(=O)C(F)(F)F | 91.66 ± 0.55
85 | CC(Cc1ccccc1)(NC(=O)CN)c1ccccc1 (centres undefined) [Remacemide hydrochloride] | 85.5 ± 1.2
86 | Cn1cc(C2=C(c3cn(CCCSC(=N)N)c4ccccc34)C(=O)NC2=O)c2ccccc21 [Ro 31-8220 mesylate] | 14.2 ± 0.54
87 | CCCCC[C@H](O)/C=C/[C@H]1[C@H](O)CC(=O)[C@@H]1C/C=C\CCCC(=O)O [Prostaglandin E2] | 95.2 ± 2.4
88 | Nc1nc2c(cnn2CCc2ccccc2)c2nc(-c3ccco3)nn12 | 96.8 ± 2.3
89 | c1ccc(N2CCN(CCCOc3ccc4c(c3)OCO4)CC2)cc1 [BP 554 maleate] | 90.9 ± 6.9
